Laboratory results: PubChem BioAssay (Tox21)
Several values for one entry are separate records, joined by “and”; a condition that tells them apart may be missing. Equal values may be shown once. More than one record can exist for a structure, and the calls need not agree. Activity calls are given as the source filed them. Where a call stands in place of a potency, no number is given. Unless noted, calls follow the shape of the dose curve; as a rule, active = well fitted curve in the direction sought with a large enough effect in the repeat runs; inconclusive = weak or mixed curves; inactive = no such curve, though single readings can be large; an effect the other way counts as inactive or inconclusive.

Assays:
[1] = qHTS assay to identify small molecule antagonists of the glucocorticoid receptor (GR) signaling pathway - cell viability counter screen (AID 720693); also: nearly all actives have a fitted effect of over 55% in size; also: potency is read from the fitted curve at half-maximal effect
[2] = qHTS assay for identifying genotoxic compounds that show differential cytotoxicity against isogenic chicken DT40 cell lines with known DNA damage response pathways - Rev3 mutant cell line (AID 743014); also: nearly all actives have a fitted effect of over 55% in size; also: potency is read from the fitted curve at half-maximal effect
[3] = qHTS assay for identifying genotoxic compounds that show differential cytotoxicity against isogenic chicken DT40 cell lines with known DNA damage response pathways - Rad54/Ku70 mutant cell line (AID 743015); also: nearly all actives have a fitted effect of over 60% in size; also: potency is read from the fitted curve at half-maximal effect
[4] = qHTS assay to identify small molecule antagonists of the androgen receptor (AR) signaling pathway - cell viability counter screen (AID 743033; also: nearly all actives have a fitted effect of over 45% in size; also: potency is read from the fitted curve at half-maximal effect)
[5] = molecular target: Androgen receptor (Homo sapiens) (UniProt P10275); experiment: qHTS assay to identify small molecule antagonists of the androgen receptor (AR) signaling pathway (AID 743035; active = well fitted inhibition curve with a large enough effect in the signal ratio in the repeat runs, not every such curve was filed as active; inconclusive = weak or mixed curves, or effect the other way; inactive = no such curve, though single readings can be large or run the other way; the % refers to the signal ratio; also: potency is read from the fitted curve at half-maximal effect)
Sequence of Androgen receptor (Homo sapiens) (P10275 whole entry, looked up): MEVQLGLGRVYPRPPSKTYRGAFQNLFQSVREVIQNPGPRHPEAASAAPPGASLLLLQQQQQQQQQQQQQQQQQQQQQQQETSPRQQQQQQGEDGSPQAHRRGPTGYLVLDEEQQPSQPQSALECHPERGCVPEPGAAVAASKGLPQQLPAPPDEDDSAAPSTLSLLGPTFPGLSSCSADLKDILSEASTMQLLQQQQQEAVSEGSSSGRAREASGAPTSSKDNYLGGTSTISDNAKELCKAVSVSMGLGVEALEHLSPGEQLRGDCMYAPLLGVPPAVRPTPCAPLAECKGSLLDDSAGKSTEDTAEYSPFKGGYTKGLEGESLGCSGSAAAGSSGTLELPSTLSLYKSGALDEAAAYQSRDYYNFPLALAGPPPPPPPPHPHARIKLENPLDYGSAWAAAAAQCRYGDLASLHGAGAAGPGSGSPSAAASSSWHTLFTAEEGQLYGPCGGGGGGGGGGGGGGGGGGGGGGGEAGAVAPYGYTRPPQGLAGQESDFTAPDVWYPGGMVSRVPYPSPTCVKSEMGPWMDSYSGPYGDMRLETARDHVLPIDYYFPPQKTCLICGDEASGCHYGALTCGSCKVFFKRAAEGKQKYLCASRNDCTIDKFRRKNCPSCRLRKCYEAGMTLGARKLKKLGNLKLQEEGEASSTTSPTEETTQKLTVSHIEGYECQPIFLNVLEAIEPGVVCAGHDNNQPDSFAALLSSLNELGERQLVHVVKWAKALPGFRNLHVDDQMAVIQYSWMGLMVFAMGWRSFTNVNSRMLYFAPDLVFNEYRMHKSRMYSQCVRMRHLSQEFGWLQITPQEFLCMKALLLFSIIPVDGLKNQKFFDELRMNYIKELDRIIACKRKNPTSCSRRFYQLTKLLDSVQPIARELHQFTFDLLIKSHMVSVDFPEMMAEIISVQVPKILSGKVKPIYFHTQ
Outline: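 R1881 agonist challenge of a HEK293 UAS-beta-lactamase AR reporter line in the presence of compound (16 h, 37C); signal taken as FRET fluorescence after 2 h with LiveBLAzer B/G substrate at room temperature.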

[6] = molecular target: Androgen receptor (Homo sapiens) (UniProt P10275); experiment: qHTS assay to identify small molecule agonists of the androgen receptor (AR) signaling pathway (AID 743036; active = well fitted activation curve with a large enough effect in the signal ratio in the repeat runs, with a control signal flat, not every such curve was filed as active; inconclusive = weak or mixed curves, or effect the other way; inactive = no such curve, though single readings can be large or run the other way; the % refers to the signal ratio)
Outline: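 HEK293 cells stably carrying a UAS-driven beta-lactamase reporter (GeneBLAzer AR-UAS-bla-GripTite) were plated at 2,000 cells/well, rested 4 h at 37C, then exposed to compounds in DMSO for 16 h. LiveBLAzer B/G FRET substrate was added for 2 h at room temperature; fluorescence read.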

[7] = qHTS assay to identify small molecule antagonists of the androgen receptor (AR) signaling pathway using the MDA cell line - cell viability counter screen (AID 743041; also: nearly all actives have a fitted effect of over 45% in size; also: potency is read from the fitted curve at half-maximal effect)
Outline: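 In this qHTS counter assay, fluorescence intensity after CellTiter-Fluor addition indicated viability of MDA-kb2 AR-luc cells given compounds and R1881 for 16 h at 37C.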

[8] = molecular target: Androgen receptor (Homo sapiens) (UniProt P10275); experiment: qHTS assay to identify small molecule antagonists of the androgen receptor (AR) signaling pathway using the MDA cell line (AID 743042; also: nearly all actives have a fitted effect of over 55% in size; also: potency is read from the fitted curve at half-maximal effect)
Outline: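 MDA-kb2 cells (human breast carcinoma, stably carrying an MMTV-luciferase reporter responsive to AR and GR) were plated at 3,000 cells/well and preincubated 5 hr at 37C, then given compound plus R1881 agonist for 16 h. ONE-Glo luminescence was read.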

[9] = qHTS assay to identify small molecule antagonists of the thyroid receptor (TR) signaling pathway - cell viability counter screen (AID 743064); also: nearly all actives have a fitted effect of over 50% in size; also: potency is read from the fitted curve at half-maximal effect
Outline: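 GH3.TRE-Luc rat pituitary cells carrying a TRE-luciferase reporter were treated with compound plus 1 nM T3 (final) for 23.5 h at 37 °C. Viability was then read in the same wells by CellTiter-Fluor fluorescence after a further 30 min.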

[10] = qHTS assay to identify small molecule antagonists of the thyroid receptor (TR) signaling pathway (AID 743065); also: nearly all actives have a fitted effect of over 55% in size; also: potency is read from the fitted curve at half-maximal effect
Outline: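 GH3.TRE-Luc rat pituitary cells carrying two TR response elements driving luciferase were plated for 4 h, given compound plus 1 nM T3 (final), and incubated 23.5 h at 37 C. ONE-Glo luminescence measured reporter inhibition; CellTiter-Fluor fluorescence tracked cytotoxicity.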

[11] = system: thyroid hormone receptor (rat, GH3 cells); experiment: qHTS assay to identify small molecule agonists of the thyroid receptor (TR) signaling pathway (AID 743066; calls by dose curve; also: potency is read from the fitted curve at half-maximal effect)
[12] = molecular target: Estrogen receptor (Homo sapiens) (UniProt P03372); experiment: qHTS assay to identify small molecule antagonists of the estrogen receptor alpha (ER-alpha) signaling pathway (AID 743069; active = well fitted curve in the direction sought with a large enough effect in the signal ratio in the repeat runs, not every such curve was filed as active; inconclusive = weak or mixed curves, or effect the other way; inactive = no such curve, though single readings can be large or run the other way; the % refers to the signal ratio; also: potency is read from the fitted curve at half-maximal effect)
Sequence of Estrogen receptor (Homo sapiens) (P03372 whole entry, looked up): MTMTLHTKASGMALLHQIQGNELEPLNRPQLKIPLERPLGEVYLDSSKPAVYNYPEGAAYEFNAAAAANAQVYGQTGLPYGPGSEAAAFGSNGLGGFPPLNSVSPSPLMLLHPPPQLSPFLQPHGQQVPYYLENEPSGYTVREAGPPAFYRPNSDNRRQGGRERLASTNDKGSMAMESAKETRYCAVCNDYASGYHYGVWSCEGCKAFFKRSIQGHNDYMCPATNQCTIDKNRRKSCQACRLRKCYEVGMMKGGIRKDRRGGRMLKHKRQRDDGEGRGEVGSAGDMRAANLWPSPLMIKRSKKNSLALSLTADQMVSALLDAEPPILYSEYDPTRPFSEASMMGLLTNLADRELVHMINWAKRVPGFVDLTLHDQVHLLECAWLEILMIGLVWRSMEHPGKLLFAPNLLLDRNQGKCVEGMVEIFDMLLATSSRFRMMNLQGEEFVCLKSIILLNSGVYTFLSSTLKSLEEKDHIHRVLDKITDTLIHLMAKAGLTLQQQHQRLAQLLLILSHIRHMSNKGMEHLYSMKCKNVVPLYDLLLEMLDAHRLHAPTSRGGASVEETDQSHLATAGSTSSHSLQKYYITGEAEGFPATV
Outline: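 A 17beta-estradiol challenge was applied right after compound transfer to ER-alpha-UAS-bla HEK293 cells previously kept in charcoal-stripped serum. Plates stood 18 hr at 37C and 5% CO2; fluorescence was read following 2 hr FRET substrate loading at room temperature.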

[13] = qHTS assay to identify small molecule antagonists of the estrogen receptor alpha (ER-alpha) signaling pathway - cell viability counter screen (AID 743074; calls by dose curve;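 also: HEK293 cells carrying ER-alpha-UAS-bla reporter stimulated with 17beta-estradiol; nearly all actives have a fitted effect of over 45% in size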; also: potency is read from the fitted curve at half-maximal effect)
[14] = molecular target: Estrogen receptor (Homo sapiens) (UniProt P03372); experiment: qHTS assay to identify small molecule agonists of the estrogen receptor alpha (ER-alpha) signaling pathway (AID 743075; calls by dose curve)
[15] = molecular target: Estrogen receptor (Homo sapiens) (UniProt P03372); experiment: qHTS assay to identify small molecule agonists of the estrogen receptor alpha (ER-alpha) signaling pathway using the BG1 cell line (AID 743079); also: nearly all actives have a fitted effect of over 20% in size
[16] = qHTS assay to identify small molecule antagonists of the estrogen receptor alpha (ER-alpha) signaling pathway using the BG1 cell line (AID 743080; calls by dose curve;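 also: BG1 cells stimulated with 17beta-estradiol alongside compound; nearly all actives have a fitted effect of over 25% in size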; also: potency is read from the fitted curve at half-maximal effect); conditions: BG1Luc4E2 ERE-luciferase antagonist mode, luminescence; activity change, negative = inhibition: at 70.3 µM (top of the series)
Outline: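 Luminescence from a 4×ERE-luciferase reporter in BG1-Luc-4E2 cells served as read-out. Cells, pre-cultured 5 days in stripped-serum phenol-red-free medium, were exposed to compound with 17beta-estradiol co-stimulation for 21.5 h at 37 C.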

[17] = qHTS assay to identify small molecule antagonists of the estrogen receptor alpha (ER-alpha) signaling pathway using the BG1 cell line - cell viability counter screen (AID 743081);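 also: compound given together with 17beta-estradiol as the ER stimulus; nearly all actives have a fitted effect of over 45% in size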; also: potency is read from the fitted curve at half-maximal effect
Aromatase (Homo sapiens) = Aromatase (Homo sapiens) (UniProt P11511); experiment: qHTS assay to identify aromatase inhibitors (AID 743083); also: nearly all actives have a fitted effect of over 55% in size; also: potency is read from the fitted curve at half-maximal effect
Sequence of Aromatase (Homo sapiens) (P11511 whole entry, looked up): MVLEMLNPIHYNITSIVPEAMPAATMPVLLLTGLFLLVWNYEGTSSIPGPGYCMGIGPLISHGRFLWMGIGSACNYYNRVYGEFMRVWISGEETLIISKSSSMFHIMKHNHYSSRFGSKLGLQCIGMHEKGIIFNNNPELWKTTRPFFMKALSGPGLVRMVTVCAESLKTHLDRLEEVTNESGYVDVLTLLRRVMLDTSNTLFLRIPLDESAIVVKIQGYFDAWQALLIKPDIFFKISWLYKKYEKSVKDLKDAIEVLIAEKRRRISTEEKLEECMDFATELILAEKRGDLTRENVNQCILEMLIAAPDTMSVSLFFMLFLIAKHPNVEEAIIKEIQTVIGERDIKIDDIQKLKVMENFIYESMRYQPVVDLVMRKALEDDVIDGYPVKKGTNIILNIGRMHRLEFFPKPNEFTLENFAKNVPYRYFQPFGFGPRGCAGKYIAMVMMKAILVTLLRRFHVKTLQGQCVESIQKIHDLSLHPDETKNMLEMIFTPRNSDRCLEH

[18] = qHTS assay to identify aromatase inhibitors - cell viability counter screen (AID 743084); also: potency is read from the fitted curve at half-maximal effect
[19] = qHTS assay for identifying genotoxic compounds that show differential cytotoxicity against isogenic chicken DT40 cell lines with known DNA damage response pathways - wild type cell line (AID 743012); also: nearly all actives have a fitted effect of over 60% in size; also: potency is read from the fitted curve at half-maximal effect
Outline: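 Endpoint: CellTiter-Glo luminescence, 30 min RT. Cells: wild type DT40, 300/well. Exposure: compounds in DMSO, 40 h, 37 C/5% CO2, after ~0.5 h pre-incubation.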

Row | Compound | Potency [1] | Potency [2] | Potency [3] | Potency [4] | Potency [5] | outcome [6] | Potency [7] | Potency [8] | Potency [9] | Potency [10] | Potency [11] | Potency [12] | Potency [13] | Potency [14] | Potency [15] | Potency [16] | Potency [17] | Potency (Aromatase (Homo sapiens)) | Potency [18] | Potency [19]
1 | CCOc1ccc(NC(C)=O)cc1 | inactive | inactive | inactive | inactive | inactive | inactive | inactive | inactive | inactive | inactive | inactive | inactive | inactive | inactive | inactive | inactive | inactive | inactive | inactive | –
2 | Cc1ncc([N+](=O)[O-])n1CCO | inactive | inactive | inactive and 61.1 µM (active) | inactive | – | – | inactive | – | inactive | inactive | inactive | inactive | inactive | inactive | inactive | inactive | inactive | inactive | inactive | –
3 | CC1(C)S[C@@H]2[C@H](NC(=O)[C@H](N)c3ccccc3)C(=O)N2[C@H]1C(=O)O | inactive | inactive | inactive | inactive | – | – | inactive | – | – | – | – | – | inactive | – | – | – | inactive | inactive | inactive | inactive
4 | Cc1ncc([N+](=O)[O-])n1C | inactive | inactive | inactive | inactive | – | – | inactive | – | inactive | inactive | inactive | inactive | inactive | inactive | inactive | inactive | inactive | inactive | inactive | –
5 | CCCCCCc1ccc(O)cc1O | inactive | 54.6 µM (active) and 38.6 µM (active) | 21.7 µM (active) | inactive | inactive and 43.8 µM (active) and 43.6 µM (active) | inactive | inactive | inactive | 54.6 µM (active) and 54.5 µM (active) | 61.3 µM (active) | inactive | – | inactive | – | – | – | inactive | inactive and 61.1 µM (active) | – | –
6 | C1CCC(C(CC2CCCCN2)C2CCCCC2)CC1 (stereo not given) | 21.3 µM (active) | 4.73 µM (active) | 5.96 µM (active) | 23.9 µM (active) | – | – | 18.8 µM (active) | 13.3 µM (active) | 4.73 µM (active) | 5.96 µM (active) | – | – | 21.3 µM (active) | – | – | – | – | – | 18.8 µM (active) | –
7 | CCCCCCCCCCCC[N+](C)(C)Cc1ccccc1 | 8.49 µM (active) and 19.1 µM (active) and 18.9 µM (active) | 298 nM (active) and 67.3 nM (active) and 1.05 µM (active) | 668 nM (active) and 107 nM (active) and 1.05 µM (active) | 21.3 µM (active) and 19.1 µM (active) and 21.2 µM (active) | – | – | 29.8 µM (active) and 23.9 µM (active) and 37.4 µM (active) | – | 5.96 µM (active) and 12 µM (active) and 14.9 µM (active) | 5.31 µM (active) and 9.5 µM (active) and 11.8 µM (active) | inactive | – | 10.7 µM (active) and 24.1 µM (active) and 26.7 µM (active) | – | – | – | inactive and 74.5 µM (active) | 29.8 µM (active) and 42.4 µM (active) and 37.4 µM (active) | inactive and 67.3 µM (active) | –
8 | Nc1ccc(S(N)(=O)=O)cc1 | inactive | 68.9 µM (active) and inactive | inactive and 61.4 µM (active) | inactive | – | – | inactive | – | inactive | inactive | inactive and 9.74 µM (active) | – | inactive | – | – | – | inactive | inactive | inactive | –
9 | NS(=O)(=O)O | inactive | inactive | inactive | inactive | – | – | inactive | – | inactive | inactive | inactive | – | inactive | – | – | – | inactive | inactive | inactive | –
10 | COc1ccc(C(Cl)=C(c2ccc(OC)cc2)c2ccc(OC)cc2)cc1 | inactive | 29.8 µM (active) and 48.3 µM (active) and 27.3 µM (active) | 26.6 µM (active) and 60.8 µM (active) and 24.3 µM (active) | inactive | – | – | inactive | – | inactive | 11.9 µM (active) and 6.08 µM (active) and 7.7 µM (active) | inactive | 1.51 µM [inconclusive] (active) and 1.54 µM [inconclusive] (active) and 1.23 µM [inconclusive] (active) | inactive | inactive | inactive | 18.8 µM (active) and 12.1 µM (active) and 9.69 µM (active) | inactive | 8.59 µM (active) and 12.2 µM (active) | inactive | –
11 | COc1ccc2c(c1)c(CC(=O)O)c(C)n2C(=O)c1ccc(Cl)cc1 | inactive | inactive | inactive | inactive | – | – | inactive | inactive | inactive | inactive | inactive | inactive | inactive | inactive | inactive | inactive | inactive | inactive | inactive | –
12 | COc1ccc(OC(F)(F)F)cc1CN[C@H]1CCCN[C@H]1c1ccccc1 | inactive | 30.6 µM (active) | 27.3 µM (active) | 49 µM (active) | – | – | – | – | 24.3 µM (active) | 24.3 µM (active) | – | inactive | – | inactive | – | – | inactive | – | inactive | 15.4 µM (active)
